Compound activity as filed in PubChem.
Tb PGK inh: blocks T. brucei phosphoglycerate kinase. P07378. PGK/GAPDH coupled, Kinase-Glo luminescence, 60 min. Potency, µM (top dose mostly 57.5 µM), for the others: top-dose activity change, negative = inhibition, usual class: inhibitors. 380,000 compounds, 0.043% hits. AID 602233; note: potency is the fitted concentration of half-maximal effect; nearly all actives have a fitted effect of over 60% in size
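Luminescent ATP detection (Kinase-Glo Plus) follows a 60-minute room-temperature incubation, with wells lacking PGK as controls. Buffer: 100 mM TEA (pH 7.6), 5 mM MgCl2, 0.01% Tween-20. Coupling enzyme GAPDH (100 nM final) supplies unstable 1,3-BPG in-well.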
RGS4 inhibitor: inhibitors of human regulator of G protein signaling 4 | P49798 | Transcreener GDP fluorescence polarization, RGS4-accelerated GTP hydrolysis | Potency, µM (top dose mostly 114 µM), without a hit: at the highest dose activity change, negative = inhibition, actives largely listed as inhibitors | 390,000 compounds, 0.039% hits; note: potency is the fitted concentration of half-maximal effect; nearly all actives have a fitted effect of over 75% in size
Target sequence (P49798 whole entry, looked up): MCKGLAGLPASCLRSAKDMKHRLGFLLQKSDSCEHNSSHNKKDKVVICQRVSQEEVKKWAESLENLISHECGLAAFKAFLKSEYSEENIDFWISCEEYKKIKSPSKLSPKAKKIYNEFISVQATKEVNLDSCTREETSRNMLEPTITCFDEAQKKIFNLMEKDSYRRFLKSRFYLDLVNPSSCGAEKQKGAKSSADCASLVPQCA
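MLSMR compounds (23 nl, pin-transferred) preincubated 10 min at room temperature with a 500nM (2x) first reagent, then RGS4 at 900nM (2x) plus Transcreener GDP mix added; fluorescence polarization (620/688 nm) read before and after 90 min at 30 °C.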
KCNH2 3.1 block: inhibitors of human KCNH2 3.1 potassium channel isoform | U2OS KCNH2 3.1, thallium flux FluxOr; active compounds read low | 340,000 compounds, 0.95% hits | activity change, % (tested at about 1.8 µM);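 active = maximum activity change below -70%; inconclusive = maximum activity change from -70% to -50%; inactive = maximum activity change above -50%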;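 note: thallium influx rate constant from kinetic fluorescence after stimulation buffer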
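Channel expression came from 3.1 mutant virus (1.77 x 10^8 /mL) applied to suspended U2OS cells for 4 h. Flux was tracked with FluxOr dye plus Red40 quencher, and kinetic rate constants normalized to controls.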
KCNH2 WT inh: blocks the wildtype human KCNH2 potassium channel; activity change, % at 1.84 µM; 340,000 compounds, 0.37% hits; U2OS, BacMam KCNH2, thallium flux FluxOr; active compounds read low; Q12809;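 active = maximum activity change below -70%; inconclusive = maximum activity change between -70% and -50%; inactive = maximum activity change above -50%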
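U2OS cells were transduced with wild-type KCNH2 virus (2.03 x 10^8 / mL) for 4 h at room temperature, then cultured overnight at 37 C. Thallium flux was read with FluxOr dye. Rate constants were normalized to DMSO controls.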
Pin1 inhibitor: inhibitors of human Pin1 | Pin1 FP peptide displacement, HiFluor488, 10 min | Potency, µM (highest dose often 115 µM), for inactives: at the highest dose activity, negative = inhibition, actives largely listed as inhibitors | 390,000 compounds, 0.009% hits | AID 504891; active = well fitted inhibition curve with a large enough effect in the polarisation, with a control signal flat, not every such curve was filed as active; inconclusive = small, poorly fitted or top-dose-only effect, or effect the other way, or a change in a side signal; inactive = no such curve, though single readings can be large or run the other way; the % refers to the polarisation; note: potency is the fitted concentration of half-maximal effect
Target sequence (Q13526 whole entry, looked up): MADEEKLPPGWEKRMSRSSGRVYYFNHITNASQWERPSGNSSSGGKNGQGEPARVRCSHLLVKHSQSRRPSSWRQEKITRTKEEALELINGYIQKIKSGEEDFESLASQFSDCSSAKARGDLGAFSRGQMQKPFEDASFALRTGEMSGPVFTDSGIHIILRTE
GCN5L2 inh: inhibitors of human GCN5L2 histone acetyltransferase; Q92830; GCN5L2 HAT assay, ThioGlo1 CoA-SH fluorescence; Potency, µM (top dose mostly 58.9 µM), without a hit: at the highest dose activity change, negative = inhibition, actives largely listed as inhibitors; 390,000 compounds, 0.21% hits; note: potency is the fitted concentration of half-maximal effect
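GCN5L2 (20 nM) in 50mM HEPES pH 7.5, 0.1mM EDTA, 0.01% Tween-20 preincubated 15 min with compounds at room temperature. Reaction started with H3(1-25) 75uM, acetyl-CoA 70uM, ThioGlo1 50uM; CoA-thiol fluorescence (Ex340/Em540) read at 0 and 20 min.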
Numbers without * were called inactive; i = inactive; ? = inconclusive; nt = not tested or not shown; ! = a repeat was not active; [ ] = another dose, or the depositor's remark. In the library only some 1.2% were active in any assay of this set; here they are far more common. Unless noted, calls come from the whole dose curve; as a rule, active = well fitted curve in the direction sought with a large enough effect; inconclusive = small, poorly fitted or top-dose-only effect, or another doubt; inactive = no such curve, though single readings can be large; an effect the other way counts as inactive or inconclusive. % is set by controls: 0 for no effect and ±100 for the full control effect.

SMILES	Tb PGK inh	RGS4 inhibitor	KCNH2 3.1 block	KCNH2 WT inh	Pin1 inhibitor	GCN5L2 inh
CCOc1ccc2c(c1)sc(N)[n+]2Cc1cc(C)cc2cccnc12	i	2%	-88*	16	-5%	-5%
CC(OC(=O)c1cc(Br)ccc1O)C(=O)Nc1ccc(S(=O)(=O)N2CCCC2)cc1 (configuration not stated)	i	11%	-91*	-3	9%	-16%
O=C(C[n+]1cc(-c2ccc(Cl)cc2)n2c1CCCCC2)c1ccccc1	-12%	-15%	-130*	12	1%	1%
CCn1c(=O)c(C(C)=O)nc2ccccc21	-3%	-28%	1	-5	?	-6%
Cc1cc(Nc2cccc(Cl)c2Cl)n2ncnc2n1	i	-9%	-3	-222*	-4%	-4%
N#C/C(=C\c1ccco1)C(=O)NCc1ccccc1	nt	-10%	7	nt	-9%	-4%
OCC1O[C@H]([S-])[C@H](O)[C@@H](O)[C@@H]1O.[Au+] (some centres not stated)	nt	0.6µM*	nt	nt	nt	117%
COc1ccccc1-c1c(C)nn2c(N3CCN(c4cccc(Cl)c4)CC3)cc(C)nc12	-9%	-6%	nt	nt	9%	-3%
CCOc1ccc(CN2CCN(Cc3cc4ccccc4o3)CC2CCO)cc1 (configuration not stated)	4%	5%	-107*	-48	-1%	-16%
Nc1nc(Cl)nc2c1ncn2[C@@H]1O[C@H](COP(=O)(O)OP(=O)(O)OP(=O)(O)O)[C@@H](O)[C@H]1O	nt	0.53µM*	nt	nt	nt	-17%
Cc1ccc(SCC(Cc2ccccc2)N2CCN(CC(C)C)CCC2=O)cc1 (configuration not stated)	nt	15%	nt	nt	?	nt
COc1ccc(C2/C=C\CN(S(=O)(=O)CC34CCC(CC3=O)C4(C)C)CC(=O)N2Cc2ccc(F)cc2)cc1 (configuration not stated)	nt	-12%	nt	nt	1%	nt
NC(=O)CC(NC(=O)Cc1ccc(Cl)cc1)c1ccc(NC2CCCC2)c([N+](=O)[O-])c1 (configuration not stated)	-6%	12%	-21	10	85%	-8%
CCN1CCN(C(c2ccccc2Cl)c2sc3nc(-c4ccco4)nn3c2O)CC1 (configuration not stated)	-2%	3%	nt	nt	-3%	9%
CCCCCCN1C=CC=C/C1=C/C=C(C#N)C#N	4%	4%	-31	-123*	?	0%
CCC(=O)Nc1cccc(-c2nnc(SCC(=O)NCc3ccco3)n2C)c1	-4%	-11%	3	0	-1%	-7%
C=CCn1c(SCCC)nc2ccccc2c1=O	nt	1%	nt	nt	7%	nt
CC(=O)Nc1ccc(OC(C)=O)cc1	nt	nt	nt	nt	nt	4%
O=C(Cn1cncn1)NCCCc1ccccc1	-2%	-12%	6	-177*	-3%	-5%
CC(=O)N1CCC2(CCCN(C(=O)Nc3cccc(C#N)c3)C2)CC1	nt	nt	nt	nt	nt	-3%
CNC(=O)C1CCC(Cn2c(=O)c3sccc3n(CC(=O)NCc3ccc(C)cc3)c2=O)CC1 (configuration not stated)	0%	-5%	nt	nt	1%	2%
OCCCn1c(CCNc2nc(-c3ccc(F)cc3)cs2)nc2cc(C(F)(F)F)ccc21	-5%	-17%	-123*	17	4%	nt
O=C(Nc1ccc(F)cc1)c1oc2ccccc2c1NC(=O)C1CCCCC1	10%	15%	nt	nt	-3%	-8%
Cc1nn(C)c(Cl)c1CN1CCCC(CO)(Cc2ccccc2)C1 (configuration not stated)	0%	27%	-85*	0	3%	-3%
Cc1cc(C)c(C#N)c(SCC(=O)NC(C)(C)C)n1	0%	-7%	-84*	-13	-6%	-2%
SMILES	Tb PGK inh	RGS4 inhibitor	KCNH2 3.1 block	KCNH2 WT inh	Pin1 inhibitor	GCN5L2 inh
CCCC(=O)N1CCN(c2ccc(NC(=O)c3cc4ccccc4o3)cc2Cl)CC1	-4%	-17%	-90*	?	6%	-13%
CCOc1ccc(C(=O)N2CCN(CCc3ccccc3)CC2)cc1OCC	0%	6%	-90*	-30	4%	-6%
C[C@H](CO)N1C[C@H](C)[C@@H](CN(C)Cc2ccc(Cl)c(Cl)c2)Oc2c(NC(=O)Cc3ccccc3)cccc2C1=O	8%	13%	-78*	-15	?	-11%
CC(=O)OCON[N+]([O-])=NC1CCCCC1	nt	-23%	nt	nt	-21%	nt
COc1ccc(CNC(=O)/C=C/c2ccc(OCCCF)cc2)cc1	7%	12%	-8	-8	7%	0%
CCOc1cc(N2CCOCC2)c(OCC)cc1NC(=O)Cc1ccccc1	i	6%	11	-1	0%	-1%
Cc1cc(Nc2ccc(Cl)cc2)nc(NCc2ccccc2)n1	-3%	-3%	-78*	4	-1%	-8%
O=C(c1cccnc1)N1CCN(c2ccc([N+](=O)[O-])cc2Cl)CC1	i	-3%	-120*	9	-1%	-7%
CCOC(=O)c1cc2c(=O)n3ccccc3nc2n(CCOC)c1=NC(=O)c1c(-c2ccccc2Cl)noc1C	nt	2%	nt	nt	-2%	-1%
CN(C(=O)CSc1nc2ccc(NC(=O)COc3ccccc3Cl)cc2s1)c1ccccc1	2%	13%	nt	nt	-1%	-7%
C#Cc1ccc(CN2CCN(CCCc3ccccc3)C(CCO)C2)cc1 (configuration not stated)	-9%	22%	-72*	0	0%	-11%
Cc1cccc(N2CCN(C(=O)c3cc(S(=O)(=O)N(C)C)ccc3N3CCCC3)CC2)c1C	-2%	9%	1	-6	10%	-7%
CC(=O)NC(c1cccc([N+](=O)[O-])c1)c1ccc2cccnc2c1O (configuration not stated)	1%	19%[56.9 µM]	-1	16	-2%	-26%
CCOC(=O)c1ccc(CN(Cc2ccccc2C)S(=O)(=O)c2ccc(F)c(C(=O)Nc3cccc(OC)c3)c2)cc1	-6%	9%	nt	nt	-4%	-1%
O=C(COC(=O)C1CCN(c2ccc(C(F)(F)F)cn2)CC1)Nc1ncc(Cl)cc1Cl	-7%	19%	-71*	3	?	-4%
O=C(Nc1ccccc1)c1ccccc1OCc1ccc(F)cc1	-1%	2%	7	-6	-1%	2%
COc1ccc(CN(C)CC(O)COC(c2ccc(OC)cc2)c2ccc(OC)cc2)cc1 (configuration not stated)	i	-20%	-113*	?	1%	-3%
CC(=O)Nc1ccc(C2CC(c3ccc(Cl)cc3)=NN2c2ccccc2)cc1 (configuration not stated)	-6%	1%	0	-16	-6%	32µM*
